# Results filed as inconclusive are left out. A call without a number means that no potency is given here. Activity calls are given as the source filed them. Calls follow the shape of the dose curve; as a rule, active = well fitted cell-killing curve with a large enough effect; inconclusive = small, poorly fitted or top-dose-only effect, or effect the other way; inactive = no such curve, though single readings can be large or run the other way.
# Assay: Quantitative highthroughput screen to assess conditional lethalithy of SEM cells grown in RPMI1640 with dialyzed fetal bovine serum (RPMI+ds) (AID 1963884); also: nearly all actives have a fitted effect of over 35% in size
# Settings: SEM B-ALL cells, RPMI+dialyzed FBS, CellTiter-Glo viability, 48 h; series mostly up to 45.8 µM
# From the text: Assay Provider: Jason Cantor Ph.D.
# Department of Biochemistry
# University of Wisconsin-Madison, Madison, WI, USA
# Chemical screening studies have identified drug sensitivities across hundreds of cancer cell lines but most putative therapeutics fail to translate. Discovery and development of drug candidates in models that more accurately reflect nutrient levels in human blood is a major challenge. Here we performed high-throughput screens in conventional versus Human Plasma-Like Medium (HPLM) to identify compounds that were "missed" when screening using the artificial culture condition. Sets of conditional anticancer compounds spanned phases of clinical development and included non-oncology drugs were assessed. […] We also traced conditional phenotypes for several chemotherapeutics to availability of HPLM-specific metabolites and confirmed others for compounds whose reported targets are encoded by nonessential genes. Our findings establish generalizable strategies for exploiting conditional lethality in HPLM to reveal therapeutic candidates and mechanisms of action in cancer cells.
# Described herein are the results of each viability screens against three cell lines: NOMO1 (an acute myeloid leukemia cell line); P12-Ichikawa (a T-cell acute lymphoblastic leukemia); and SEM (a B-cell ALL). Each assay was screened using 3 different cell culture media: homemade human plasma-Like medium with 10% dialyzed fetal bovine serum (HPLM+ds); RPMI1640 with 10% untreated FBS and 5mM glucose (RPMI+s); and RPMI1640 with 10% dialyzed fetal bovine serum and 5 mM glucose (RPMI+ds).
# PROTOCOL TABLE (as described by Inglese J, Shamu CE and Guy RK. 2007)
# SEQUENCE No. (e.g., 1, 2, 3, etc.); […] (e.g., Cells, Incubation, Reagent, etc.); VALUE and DESCRIPTION.
# 1; Cells; 5 uL; white, solid bottom 1536-well Greiner assay plate.
# 2; Compounds; 23 nL; Kalypsis pin tool (Wako USA) equipped with a 1536-well pin head to transfer to the assay plates.
# 3; Incubation; 48 hours; 37C incubation.
# 4; Reagent; 3 uL; CellTiter Glo (Promega).
# 5; Incubation; 5 min, room temperature
# 6; Detection; Luminescence, Viewlux PerkinElmer.
# NOTES (numbers refer to Sequence numbers above)
# 1. Briefly, 5 ul of cell reagent was dispensed using a Multidrop Combi Dispenser. The NOMO1 and SEM cells were plated at 500 cells/well and the P12-Ichikawa line at 1000 cells/well.
# 2. After seeding the cells, 23 nL of MIPE 4.1 library compounds (in DMSO) were added to each plate using a Kalypsys 1536 Pintool dispenser. Bortezomib at final concentration of […] and DMSO were added to each plate as positive and negative controls respectively. For each screen, MIPE 4.1 compounds were added over an eleven-point concentration range […] in 3-fold dilutions.
# 3. Each plate was covered with a stainless steel gasketed lid to prevent evaporation and incubated for 48 hour at 37C, 95% relative humidity, and 5% CO2.
# 4-5. Three microliter CellTilter-GloTM luminescent substrate mix (Promega) reagent was added to the assay plate and incubated at room temperature for 5 min.
# 6. The luminescence signal was measured using a ViewLux (PerkinElmer) multiplate reader with a 2 second exposure time per plate. Data for each compound were normalized as percent viability such that measurements for DMSO and the empty well controls in each plate were defined as 100% and 0%, respectively.
# Potency is read from the fitted curve at half-maximal effect.
row,Compound,Potency
1,Cc1c(C)n(Cc2ccc(-c3ccccc3C(=O)O)cc2)c2ccc(C(=O)N[C@@H](C)c3ccc([N+](=O)[O-])cc3)cc12,inactive
2,Cc1cnc(Nc2ccc(CN3CCOCC3)cc2)nc1Nc1cccc(S(=O)(=O)NC(C)(C)C)c1,0.166 µM (active)
3,S=C(NCc1ccc2c(c1)OCO2)N1CCN(c2ncnc3c2oc2ccccc23)CC1,27 µM (active)
4,O=C(O)c1cc(=O)c2c(OCC(O)COc3cccc4oc(C(=O)O)cc(=O)c34)cccc2o1,inactive
5,Cc1ccc2c(c1)c1c(n2CCc2ccc(C)nc2)CCN(C)C1,inactive
6,C[C@@]12C[C@@]3(O)O[C@@H](O1)[C@]1(COC(=O)c4ccccc4)[C@@H]3C[C@@]12O[C@@H]1O[C@H](CO)[C@@H](O)[C@H](O)[C@@H]1O,inactive
7,Cc1c(O)cccc1C(=O)N[C@@H](CSc1ccccc1)[C@H](O)CN1C[C@H]2CCCC[C@@H]2C[C@@H]1C(=O)NC(C)(C)C,inactive
8,CN(C)c1ccc(C(=C2C=CC(=[N+](C)C)C=C2)c2ccc(N(C)C)cc2)cc1,0.0935 µM (active)
9,CCCCC(CC)COC(=O)C(C#N)=C(c1ccccc1)c1ccccc1 (stereo not given),inactive
10,O=C(NC1CC1)c1cccc(-c2ccc3c(NC(=O)C4CC4)n[nH]c3c2)c1,16.6 µM (active)
11,CC(C)NCC(O)c1ccc(NS(C)(=O)=O)cc1 (stereo not given),inactive
12,CC(C)(C)c1cc(C(C)(C)C)c(NC(=O)c2c[nH]c3ccccc3c2=O)cc1O,inactive
13,O=C(C[C@@H]1CC=CCCC(=O)O[C@H](c2ccccc2)CNC1=O)NCc1ccc(Cl)cc1,inactive
14,COc1nc(-c2ccc3c(c2)OCO3)n(-c2ccc(NC(=O)CSc3ccccc3)cc2)n1,inactive
15,COc1cc(C[C@@H](CO)[C@H](CO)Cc2ccc(O)c(OC)c2)ccc1O,inactive
16,CCCCCCCCCC(=O)N[C@@H](Cc1c[nH]c2ccccc12)C(=O)N[C@H](CC(N)=O)C(=O)N[C@@H](CC(=O)O)C(=O)N[C@@H]1C(=O)NCC(=O)N[C@@H](CCCN)C(=O)N[C@@H](CC(=O)O)C(=O)N[C@H](C)C(=O)N[C@@H](CC(=O)O)C(=O)NCC(=O)N[C@H](CO)C(=O)N[C@@H]([C@@H](C)CC(=O)O)C(=O)N[C@@H](CC(=O)c2ccccc2N)C(=O)O[C@@H]1C,inactive
17,O=C(Nc1cc2cc[nH]c2cn1)c1ccccc1,3.32 µM (active)
18,CCc1cnn2c(NCc3ccc[n+]([O-])c3)cc(N3CCCC[C@@H]3CCO)nc12,0.059 µM (active)
19,CCOC(=O)N1c2ccc(C(F)(F)F)cc2[C@@H](N(Cc2cc(C(F)(F)F)cc(C(F)(F)F)c2)C(=O)OC)C[C@H]1CC,inactive
20,Cc1noc(-c2ccc(CSCCC(=O)O)cc2)c1NC(=O)OC(C)c1ccccc1Cl (stereo not given),inactive

row,Compound,Potency
1,O=c1[nH]nc(OCCCc2ccc(Cl)cc2)c(NCc2cccnc2)c1Br,14.8 µM (active)
2,Cc1cccc(-c2[nH]c(C(C)(C)C)nc2-c2ccc3c(c2)OCO3)n1,9.35 µM (active)
3,CN(C)CCN1C(=O)c2cccc3cc(N)cc(c23)C1=O,9.35 µM (active)
4,COc1ccc(S(=O)(=O)Nc2cc(-c3c(O)ccc4ccccc34)c(O)c3ccccc23)cc1,14.8 µM (active)
5,CON=C(C(=O)N[C@@H]1C(=O)N2C(C(=O)O)=C(Cn3ccc(=N)n3CCO)CS[C@H]12)c1csc(N)n1,inactive
6,N#CC(=C1Nc2ccccc2S1)c1ccnc(OCc2ccc(CN3CCOCC3)cc2)n1,inactive
7,Nc1nc(Nc2ccc(S(N)(=O)=O)cc2)nn1C(=O)c1c(F)cccc1F,9.35 µM (active)
8,Cc1cc([C@@H](C)Nc2ccccc2C(=O)O)c2nc(N3CCOCC3)cc(=O)n2c1,9.59 µM (active)
9,CCCCCCCCCCCCCCCC(=O)OC[C@@H](NC(=O)C(Cl)Cl)[C@H](O)c1ccc([N+](=O)[O-])cc1,inactive
10,NS(=O)(=O)NCCNc1nonc1C(=Nc1ccc(F)c(Br)c1)NO,9.33 µM (active)
11,CCCn1c(=O)c2[nH]c(C34CC5CC3C[C@@H](C5)C4)nc2n(CCC)c1=O,inactive
12,O=C(Nc1ccc(OC(F)(F)F)cc1)c1sccc1NCc1ccnc2ccccc12,7.43 µM (active)
13,CS(=O)(=O)Oc1ccc2c(NC(N)=O)c(C(=O)c3ccc(Cl)cc3Cl)oc2c1,inactive
14,CCCCNc1cc(C(=O)O)cc(S(N)(=O)=O)c1Oc1ccccc1,inactive
15,O=C1c2c(O)cc(O)cc2O[C@H](c2cc(O)c(O)c(O)c2)[C@H]1O,5.26 µM (active)
16,COc1ccc(-c2oc3c(CC=C(C)C)c(OC4O[C@H](CO)[C@@H](O)[C@H](O)[C@@H]4O)cc(O)c3c(=O)c2OC2O[C@@H](C)[C@H](O)[C@@H](O)[C@@H]2O)cc1 (stereo not given in full),18.7 µM (active)
17,COc1ccc(C2CC(c3ccccc3)=NN2c2ccc(S(N)(=O)=O)cc2)cc1 (stereo not given),1.66 µM (active)
18,CC(C)(F)C[C@H](N[C@@H](c1ccc(-c2ccc(S(C)(=O)=O)cc2)cc1)C(F)(F)F)C(=O)NC1(C#N)CC1,inactive
19,Nc1ccc(S(=O)(=O)Nc2ncccn2)cc1,inactive
20,FC(F)(F)c1ccc(Nc2nc3ccc(Oc4ccnc(-c5ncc(C(F)(F)F)[nH]5)c4)cc3[nH]2)cc1,16.6 µM (active)
